Source: PubChem BioAssay (NCATS)
“And” between values parts separate entries of the source, which are not always exact repeats. Equal values may be shown once. Results filed as inconclusive are left out. Entries that show only a call come without a potency. More than one record can exist for a structure, and the calls need not agree. The source made the active and inactive calls. Unless noted, calls follow the shape of the dose curve; as a rule, active = well fitted curve in the direction sought with a large enough effect; inconclusive = small, poorly fitted or top-dose-only effect, or another doubt; inactive = no such curve, though single readings can be large; an effect the other way counts as inactive or inconclusive.

Key:
[1] = target: Rap guanine nucleotide exchange factor 3 (Homo sapiens) (UniProt O95398); assay: Counterscreen qHTS for agonist of cAMP-regulated guanine nucleotide exchange factor 3 (EPAC1) (AID 1645889); also: nearly all actives have a fitted effect of over 40% in size
How it was run: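 Rap1B–BODIPY-GDP (250 nM) with 50 uM GDP; compounds pin-transferred to 9.74 nM–152 uM final (activator) or from 7.32 nM upwards (inhibitor). Fluorescence Ex/Em 480/540 nm read at 5 and 30 min, then after adding cAMP or buffer, at room temperature.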

[2] = target: Catechol O-methyltransferase (Homo sapiens) (UniProt P21964); assay: Confirmatory Screen for Target Class Profiling of Small Molecule Inhibitors of Methyltransferases (AID 1745852; calls by dose curve; also: potency is read from the fitted curve at half-maximal effect); settings: MTase-Glo luminescence, SAH detection, recombinant enzyme; measured here: COMT max response; stronger effect = lower value
[3] = target: Guanidinoacetate N-methyltransferase (Homo sapiens) (UniProt Q14353); assay: as above; settings: activity change, negative = inhibition: at 57.3 µM (top of the series) unless noted
[4] = target: Nicotinamide N-methyltransferase (Homo sapiens) (UniProt P40261); assay: as above; settings: MTase-Glo luminescence, SAH detection, recombinant enzyme; measured here: NNMT max response; stronger effect = lower value
[5] = target: Phenylethanolamine N-methyltransferase (Homo sapiens) (UniProt P11086); assay: as above; settings: MTase-Glo luminescence, SAH detection, recombinant enzyme; measured here: PNMT max response; stronger effect = lower value
[6] = target: Glutathione peroxidase 1 (Homo sapiens) (UniProt P07203); assay: Primary qHTS Assay for Inhibitors of Recombinant Selenoprotein Glutathione Peroxidase 1 (GPX1) (AID 1845191); also: nearly all actives have a fitted effect of over 65% in size
How it was run: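 GR-coupled assay: compounds preincubated 30 min at room temperature with GPX1, then reaction started with CHP; final 10 nM GPX1, 1 mM GSH, 0.5 mM CHP, 0.5 mM NADPH, 100 nM GR, 0.01% BSA, pH 7.5 Tris buffer. NADPH fluorescence (340/450 nm) read at 0 and 15 min.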

[7] = target: Phospholipid hydroperoxide glutathione peroxidase GPX4 (Homo sapiens) (UniProt P36969); assay: Primary qHTS Assay for Inhibitors of Recombinant Selenoprotein Glutathione Peroxidase 4 (GPX4) (AID 1845192); also: nearly all actives have a fitted effect of over 65% in size; also: potency is read from the fitted curve at half-maximal effect
How it was run: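 GR-coupled assay: recombinant GPX4 preincubated 30 min with compound at room temperature; final 200 nM GPX4, 1 mM GSH, 0.5 mM cumene hydroperoxide, 0.5 mM NADPH, 100 nM GR, 0.01% BSA, pH 7.5 Tris. NADPH fluorescence (340/450 nm) read at 0 and 15 min.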

[8] = target: Luciferin 4-monooxygenase (Photinus pyralis) (UniProt P08659); assay: Primary firefly luciferase (FLuc) qHTS assay for identification of artifact compounds. (AID 1845220); also: nearly all actives have a fitted effect of over 60% in size
How it was run: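 Enzymatic FLuc inhibition assay: compounds pre-exposed to luciferin/ATP (10 uM each) for 15 min, then purified P. pyralis enzyme at 10 nM added. Read-out: luminescence at 5 min.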

[9] = Primary fluorescence-based thiol-reactive (MSTI) qHTS assay for identification of artifact compounds. (AID 1845221); also: nearly all actives have a fitted effect of over 65% in size; also: potency is read from the fitted curve at half-maximal effect
How it was run: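 First, 4 uM MSTI in 2% DMSO/PBS pH 7.4 was dispensed; next, compounds were added; then plates sat 1 h at room temperature without light. Finally, emission at 598 nm was recorded.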

[10] = system: Nanoluciferase (engineered Oplophorus gracilirostris luciferase); assay: Primary Nanoluciferase (NLuc) qHTS assay for identification of artifact compounds. (AID 1845222); also: potency is read from the fitted curve at half-maximal effect
How it was run: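 S16 cell supernatant NLuc, 1:55; cpds qHTS; 15 min RT dark; Nano-Glo substrate 1:100, 5 min; luminescence; Hill fit of % inhibition.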

[11] = Primary redox qHTS assay for identification of artifact compounds. (AID 1845223)
How it was run: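 Amplex Red (25 uM) and HRP (250 mU/mL) in HBSS, with compounds for 15 min, then 250 uM DTT for 30 min, room temperature, dark. Fluorescence 525/598 nm read; normalized to DMSO and 10 uM DA3003; Hill fit.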

Catechol O-methyltransferase (Homo sapiens), sequence (P21964 whole entry, looked up): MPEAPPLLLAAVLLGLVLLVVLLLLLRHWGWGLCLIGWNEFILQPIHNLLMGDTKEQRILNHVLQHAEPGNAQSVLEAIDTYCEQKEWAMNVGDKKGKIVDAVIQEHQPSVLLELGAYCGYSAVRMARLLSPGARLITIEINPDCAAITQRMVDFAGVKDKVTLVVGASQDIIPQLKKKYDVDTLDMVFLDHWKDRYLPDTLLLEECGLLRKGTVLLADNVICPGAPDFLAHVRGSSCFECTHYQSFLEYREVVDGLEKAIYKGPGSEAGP
Phospholipid hydroperoxide glutathione peroxidase GPX4 (Homo sapiens), sequence (P36969 whole entry, looked up): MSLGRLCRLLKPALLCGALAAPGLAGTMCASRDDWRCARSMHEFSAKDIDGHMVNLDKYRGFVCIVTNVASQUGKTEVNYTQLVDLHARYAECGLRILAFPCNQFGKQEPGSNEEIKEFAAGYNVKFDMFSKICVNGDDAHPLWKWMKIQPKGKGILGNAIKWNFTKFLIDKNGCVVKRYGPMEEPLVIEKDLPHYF
Phenylethanolamine N-methyltransferase (Homo sapiens), sequence (P11086 whole entry, looked up): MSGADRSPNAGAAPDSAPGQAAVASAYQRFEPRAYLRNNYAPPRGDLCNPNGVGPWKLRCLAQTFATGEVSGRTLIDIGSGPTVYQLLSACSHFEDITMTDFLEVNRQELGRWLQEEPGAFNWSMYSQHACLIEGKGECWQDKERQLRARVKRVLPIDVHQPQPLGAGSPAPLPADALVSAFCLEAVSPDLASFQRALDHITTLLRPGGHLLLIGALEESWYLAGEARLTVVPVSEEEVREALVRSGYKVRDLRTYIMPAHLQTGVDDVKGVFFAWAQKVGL
Glutathione peroxidase 1 (Homo sapiens), sequence (P07203 whole entry, looked up): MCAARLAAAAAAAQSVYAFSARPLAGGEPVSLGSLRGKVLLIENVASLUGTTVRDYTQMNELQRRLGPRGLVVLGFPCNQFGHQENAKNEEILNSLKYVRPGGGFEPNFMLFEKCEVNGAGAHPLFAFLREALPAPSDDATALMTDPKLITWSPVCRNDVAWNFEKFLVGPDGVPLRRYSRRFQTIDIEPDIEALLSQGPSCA
Nicotinamide N-methyltransferase (Homo sapiens), sequence (P40261 whole entry, looked up): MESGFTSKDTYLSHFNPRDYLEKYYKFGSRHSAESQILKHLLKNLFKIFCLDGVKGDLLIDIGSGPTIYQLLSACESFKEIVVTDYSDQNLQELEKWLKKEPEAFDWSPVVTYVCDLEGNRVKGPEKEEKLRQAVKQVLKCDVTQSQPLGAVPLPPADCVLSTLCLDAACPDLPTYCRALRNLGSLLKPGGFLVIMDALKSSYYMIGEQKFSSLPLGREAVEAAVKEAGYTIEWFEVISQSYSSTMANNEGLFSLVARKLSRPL

Row | SMILES | outcome [1] | activity [2] [%] | Potency [3] | activity [4] [%] | activity [5] [%] | Potency [6] | Potency [7] | Potency [8] | Potency [9] | Potency [10] | Potency [11] | activity change, negative = inhibition [3]
1 | C[C@]12CC[C@@H]3c4ccc(OS(=O)(=O)O)cc4CC[C@H]3[C@@H]1CCC2=O | inactive |  |  |  |  |  |  |  |  |  |  | 
2 | CCOC(=O)c1cnc2ccc(-c3cncc(NS(=O)(=O)c4ccccc4)c3)cn12 |  | -38.9 | 42.9 µM (active) | -25.7 | -35.9 | inactive | inactive | inactive | inactive | inactive | inactive | 
3 | COC1C=C(C)C(O)(CO)C2(C)CCCC(C)(C)C12 (stereo unspecified) |  | -68.4 |  | -3.75 | -2.37 | inactive | inactive | inactive | inactive | inactive | inactive | -5.83%
4 | CC(C)(O)C(=O)N1CCN(c2ccc(C(F)(F)F)c(C3=C(c4c[nH]c5ccccc45)C(=O)NC3=O)c2)CC1 |  | -37.9 | 30.4 µM (active) | -37 | -34.7 | inactive | inactive | inactive | 3.36 µM (active) | inactive | inactive | 
5 | COc1cc(/C=N\NC(=O)c2ccc3c(c2)OCO3)ccc1OCc1ccccc1 |  | -3.52 |  | -20.5 | -1.07 | inactive | inactive | inactive | inactive | inactive | inactive | 1.69%
6 | O=C(NCCCc1ccccc1)c1cccc(-c2cc(O)c3ncccc3c2)c1 |  | -82.7 |  | -28.1 | 4.23 | inactive | inactive | inactive | inactive | inactive | inactive | -1.73%
7 | C=C1C(=O)O[C@@H]2C=C(COC(C)=O)CC/C=C(\CO)CC[C@@H]12 |  | -83.7 |  | 2.08 | 0.0072 | inactive | inactive | inactive | inactive | inactive | inactive | 2.22%
8 | O=C([C@@H]1CCCN(c2ccc3[nH]c(C4(n5cc(Cl)cn5)CC4)nc3n2)C1)N1CCCC1 |  | -0.433 |  | 0.992 | 0.881 | inactive | 25.5 µM (active) | inactive | inactive | inactive | inactive | 0%
9 | CCC(=C(c1ccc(OCCN2CCCC2)cc1)c1ccc(OCCN2CCCC2)cc1)c1ccccc1 |  | -7.7 |  | -3.61 | -4.76 | inactive | inactive | inactive | inactive | inactive | inactive | -5.33% [at 12.7 µM]
10 | CC(C)(C)Sc1c(CC(C)(C)C(=O)O)n(Cc2ccc(Cl)cc2)c2ccc(OCc3ccc4ccccc4n3)cc12 |  | 1.57 | inactive | -17.1 | -5.18 | inactive | inactive and 8.06 µM (active) | inactive | inactive | inactive | inactive | 
11 | CC(C)C[C@H](C(=O)O)c1cc(-c2ccc(C(F)(F)F)cc2)cc(-c2ccc(C(F)(F)F)cc2)c1 |  | -6.76 | 48.2 µM (active) | -40.6 | -16.1 | inactive | inactive | inactive | inactive | inactive | inactive | 
12 | C=C1C(=O)OC2C(OC(=O)C=C(C)C)C(C)=C3C(=O)C=C(C)C3C(O)C12 (stereo unspecified) |  | -65.9 |  | 2.7 | 4.72 | inactive | inactive | inactive | inactive | 7.4 µM (active) | inactive | -0.769%
13 | C=C1C(=O)OC2/C=C(/C)C3=CC(=O)C(C)(CC(OC(=O)/C(C)=C/COC(C)=O)C12)O3 (stereo unspecified) |  | -88.1 |  | 0.146 | -3.18 | inactive | inactive | inactive | 4.12 µM (active) | inactive | inactive | 0.139% [at 29.8 µM]
14 | CCC(=O)N1CCOc2c(cc(-c3ccc(OC)c(OC)c3)cc2OC[C@H]2CCCN(C)C2)C1 |  | -13.1 |  | -10.5 | -9.1 | inactive | inactive | inactive | inactive | inactive | inactive | -8.77%
15 | CC12CCC3C1C(c1c(cc(O)c(C(=O)c4ccccc4)c1O)O2)C3(C)C (stereo unspecified) |  | -35.5 | 21.1 µM (active) | -25.6 | -30.9 | inactive | inactive | inactive | inactive | inactive | inactive | 
16 | Cc1sc2c(c1C)C(c1ccc(Cl)cc1)=N[C@H](CC(=O)NCCCCNC(=O)COc1cccc3c1C(=O)N([C@H]1CCC(=O)NC1=O)C3=O)c1nnc(C)n1-2 |  | -0.126 |  | -57.3 | 3.3 | inactive | inactive | inactive | inactive | inactive | inactive | 0%
17 | CN(C)CCOC(C)(c1ccccc1)c1ccc(Cl)cc1 (stereo unspecified) |  | -7.63 |  | -25.2 | -3.91 | inactive | inactive | inactive | inactive | inactive | inactive | -4.69%
18 | CC(C)(O)c1ccc2c(c1)ncn2-c1cccc(-c2ccccc2C#N)c1 |  | -35.9 | 27.1 µM (active) | -41.8 | -37.6 | inactive | inactive | inactive | inactive | inactive | inactive | 
19 | COc1ccccc1N1CCN(c2ncnc3n[nH]c(Br)c23)CC1 |  | -8.96 |  | -42.7 | -19.8 | inactive | inactive | inactive | inactive | inactive | inactive | -0.635%
